Screening results as filed in PubChem.
This is one part of a sample in which hits are shown more often than they occur.
KDM5B inhibitor – inhibitors of human KDM5B histone demethylase; KDM5B demethylase, FDH-coupled NADH fluorescence (FDH is formaldehyde dehydrogenase); Potency, µM (series often up to 57.7 µM), actives largely listed as inhibitors; hit rate 2.6% among 220,000; active means well fitted inhibition curve with a large enough effect; further: 0% is about no effect; nearly all actives have a fitted effect of over 70% in size
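KDM5BΔAP (200 nM final) in 50 mM HEPES pH 7.5, 0.01% Tween-20 was preincubated 10 min at RT with compound over a concentration range. Substrate mix (H3K4me3 12.5 µM, α-KG 25 µM, Fe²⁺, ascorbate, NAD⁺, FDH) was added, and NADH fluorescence change over 30 min gave dose-response curves.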
Starred values were filed as active, the others as inactive; i = inactive. Potency means the concentration at half of the fitted maximal effect.

SMILES | KDM5B inhibitor
Cc1ccc2c(n1)N(C)[C@H](CO)CCN(C1COC1)C2 | 31.6µM*
COc1ccc(-c2cc([C@H]3CN4CC[C@H]3C[C@@H]4CNC(=O)N3CCOCC3)nc(C)n2)cc1OC | 22.4µM*
CCCS(=O)(=O)NC[C@H]1C[C@@H]2CCN1C[C@@H]2c1cc(-c2ccc(OC)c(OC)c2)nc(C)n1 | 25.1µM*
Cc1nc(-c2cccs2)cc([C@H]2CN3CC[C@H]2C[C@@H]3CNC(=O)c2ccc(C(F)(F)F)cc2)n1 | i
COc1ccc([C@@H]2CN(S(=O)(=O)N3CCCC3)[C@@H]3C4CCN(CC4)[C@@H]32)cc1 | i
O=c1c(-c2cccs2)ccc2n1C[C@H]1C[C@@H]2CN(C2CCOCC2)C1 | 35.5µM*
FC(F)Oc1ccc(CNCCc2c[nH]c3ccccc23)cc1 | i
CN1CCC(=O)C2CCCCC21 (stereo not drawn) | i
Cc1ccccc1-c1ccc2n(c1=O)C[C@H]1C[C@@H]2CN(Cc2cccs2)C1 | 31.6µM*
O=C(Cc1ccccc1Cl)N1CCN(C2CCN(CCc3ccccc3)C2=O)CC1 (stereo not drawn) | i
N#Cc1ccc(CN2CCC(c3c[nH]c4ccccc34)CC2)cc1 | i
O=C1CC2CCN(Cc3ccccn3)CC2CCN1 (stereo not drawn) | i
CC(C)CCN1CC2(C1)C(=O)Nc1ccccc12 | i
O=C(NCc1ccc2c(c1)OCO2)[C@H]1CN2CCC1C[C@@H]2Cn1cc(-c2cccc(O)c2)nn1 (stereo partly drawn) | i
N#CC(C#N)=Cc1cccn1-c1ccc(Br)cc1 | i
Cc1noc(C)c1S(=O)(=O)N1[C@H]2CC[C@@H]1c1cnc(-c3ccccc3)nc1C2 | i
O=C(c1ccncc1)N1CC2CCC(C1)N2Cc1ccccc1 | i
CN1CCN(C(=O)Cc2c[nH]c3ncc(-c4ccc([S+](C)(=O)[O-])cc4)cc23)CC1 | i
Cc1nc(-c2cccs2)cc([C@H]2CN3CC[C@H]2C[C@@H]3CO)n1 | 35.5µM*
Cc1[nH]nc2c1C(c1cccc(OCC(C)C)c1)SCC(=O)N2 (stereo not drawn) | i
CCCNC(=O)OC[C@H]1C[C@@H]2CCN1C[C@@H]2c1cc(-c2cccs2)nc(C)n1 | i
Cc1nc(N2CC3CC(C2)c2cccc(=O)n2C3)c2c(C)nn(C)c2n1 (stereo not drawn) | i
CSc1cccc(NC(=O)NC[C@H]2C[C@@H]3CCN2C[C@@H]3CN2CCSCC2)c1 | i
CN1CCCC(C(=O)N2C3CCC2CN(Cc2cccnc2)C3)C1 (stereo not drawn) | i
Cn1nc(-c2ccc(F)cc2)cc1[C@H]1CN2CC[C@H]1C[C@@H]2CNC(=O)c1cccs1 | i
SMILES | KDM5B inhibitor
Cc1cc(O)c2c(C)c(CC(=O)N3CCN(C)CC3)c(=O)oc2c1 | i
CC12CN3CC(C)(C[N+](C)(C3)C1)C2=O | i
CC(C)NC(=O)NC[C@H]1C[C@@H]2CCN1C[C@@H]2c1cc(C2CCCC2)nn1C | i
CC12CCC(O)CC1CC[C@@H]1[C@@H]2CCC2(C)[C@H](C3=CC(=O)OC3)CCC12O (stereo partly drawn) | i
COc1ccc(-c2cc([C@H]3CN4CC[C@H]3C[C@@H]4CNC(=O)CSCC(=O)O)nc(C)n2)cc1OC | 31.6µM*
Cc1nc(-c2ccc(C(F)(F)F)cc2)cc([C@H]2CN3CC[C@H]2C[C@@H]3CNC(=O)CCCC(=O)O)n1 | i
COc1cc2c(cc1Oc1cccc(N(C)C)c1)NC(=O)C21CCN(Cc2cccc(O)c2)CC1 | i
CCNC(=O)NC[C@H]1C[C@@H]2CCN1C[C@@H]2c1cc(-c2ccc(OC)c(OC)c2)nc(C)n1 | 17.8µM*
Cc1cc(C)c(NC(=O)c2cn(Cc3ccccc3)nn2)c(C)c1 | i
O=C1CO[C@H]2CN(Cc3ncc[nH]3)C[C@H]2N1Cc1ccccn1 | 35.5µM*
Cc1ccc(C)c(S(=O)(=O)N2[C@H]3CC[C@@H]2c2cnc(-c4ccc(F)cc4)nc2C3)c1 | i
COc1ccc(-c2cc([C@H]3CN4CC[C@H]3C[C@@H]4COC(=O)NC3CCCCC3)nc(C)n2)cc1 | i
Cc1nc(-c2ccco2)cc([C@H]2CN3CC[C@H]2C[C@@H]3CNC(=O)NC2CCCCC2)n1 | 31.6µM*
O=c1ccc(-c2ccc(Cl)cc2)c2n1C[C@H]1C[C@@H]2CN(S(=O)(=O)c2cccs2)C1 | i
Cc1nc(-c2ccccc2Br)cc([C@H]2CN3CC[C@H]2C[C@@H]3CNC(=O)c2ccc(C(C)(C)C)cc2)n1 | i
Cc1nc(C2CCCC2)cc([C@H]2CN3CC[C@H]2C[C@@H]3CNC(=O)CCCC(=O)O)n1 | i
Cc1ccc(Cn2nc(C)c(C(=O)NCc3cc(Cl)c4c(c3)OCCCO4)c2Cl)cc1 | i
CCOc1ccc(CNCCc2c[nH]c3ccccc23)cc1 | i
N[n+]1cn[nH]c1 | i
CCC1(N2CCN(C(=O)COc3cccc(Cl)c3)CC2)CCN(C(=O)NC)C1 (stereo not drawn) | i
Cc1cc(OS(C)(=O)=O)c2c3c(c(=O)oc2c1)CCCC3 | i
O=C(Nc1ccc2n(c1=O)C[C@H]1C[C@@H]2CN(C(=O)NC2CCCCC2)C1)c1ccccn1 | i
COc1cc2c(cc1OCc1ccccc1)NC(=O)C21CCN(Cc2ccccn2)CC1 | i
CSCC(=O)N1C[C@@H]2C[C@H](C1)c1c(-c3ccc(NC(C)=O)cc3)ccc(=O)n1C2 | 28.2µM*
O=C(c1ccoc1)N1CCC2(CC1)NCc1ccccc1-n1ccnc12 | i
SMILES | KDM5B inhibitor
CSCC(=O)Nc1ccc(=O)n2c1[C@@H]1C[C@@H](CN(C(=O)NC3CCCCC3)C1)C2 | i
CCCNC(=O)c1cn(Cc2ccccc2)c2ccccc12 | i
O=C(CN1CCN(Cc2ccccc2)CC1)Nc1ccc(Cl)cc1C(=O)c1ccccc1 | i
CC(C)(CC(=O)O)CC(=O)N1C[C@@H]2C[C@H](C1)c1c(-c3cccs3)ccc(=O)n1C2 | i
CN(C)CC(=O)Nc1ccc2n(c1=O)C[C@H]1C[C@@H]2CN(C(=O)c2ccc(F)cc2)C1 | i
COc1ncc(-c2cc3c(cc2OC)C2(CCN(C(C)=O)CC2)C(=O)N3)cn1 | i
CN(C)C(=O)Oc1ccc2c(=O)c(-c3ccccc3)coc2c1 | i
O=C(NC1CCCCC1)N1C[C@@H]2C[C@H](C1)c1ccc(C3CCCCC3)c(=O)n1C2 | 39.8µM*
O=C(CSC1c2ccccc2Sc2ccccc21)Nc1ccc(C(=O)O)cc1 | i
O=c1cccc2n1CC1CC2CN(S(=O)(=O)c2cc(Cl)ccc2Cl)C1 (stereo not drawn) | i
CN1C(=O)CO[C@H]2CN(C3CCOCC3)C[C@H]21 | i
COc1ccc(-n2cc(C3=CCN(CCN4CCOCC4)CC3)cn2)cc1 | i
C#C[C@H]1CN2CC[C@H]1C[C@@H]2CNC(=O)Nc1cccc(C(F)(F)F)c1 | i
COc1cccc(CCNCc2ccc(Br)cc2)c1 | i
COc1cccc(N2CC3CCC(C2)N3CC(F)(F)F)n1 | 100µM*
CCN(CC)C[C@H]1CN2CC[C@H]1C[C@@H]2CNC(=O)NC(C)C | i
CSCC(=O)N1C[C@@H]2C[C@H](C1)c1ccc(-c3cccc(C(F)(F)F)c3)c(=O)n1C2 | 35.5µM*
O=C1Nc2ccccc2C12CCN(CC1CCCCC1)CC2 | i
N#Cc1ccc(NC(=O)CCC2CCCC2)cc1Cl | i
Cc1ncc2c(n1)C[C@@H]1CC[C@H]2N1C(=O)Nc1ccc(C)c(F)c1 | i
CC(NC(C)c1ccc(Cl)cc1)C(=O)c1c[nH]c2ccccc12 (stereo not drawn) | i
